Test results reported in paper PMC4552634, “A New Set of Chemical Starting Points with Plasmodium falciparum Transmission-Blocking Potential for Antimalarial Drug Discovery” (PLoS ONE, 2015).
Out of some 13,000 compounds screened, about 3,200 (25%) showed an effect of 50% or more. The list shows a part of the results.

system: P. falciparum stage V gametocytes; design: BacTiter-Glo ATP luminescence viability of purified stage V gametocytes in 384-well plates, per cent inhibition versus DMSO; settings: 48 h, 5 µM; inhibitor

SMILES | % Inhibition [%]
NC1=NC(c2ccccc2)(c2ccccc2)C(=O)N1CC=Cc1ccccc1 [TCMDC-136505] | -58.42
O=C(N[C@H]1CCCC[C@H]1C(=O)O)c1ccccc1 [TCMDC-124293] | -3.601
CN1CCCN(c2ccnc3cc4c(cc23)N(C(=O)c2ccc(Cl)cc2Cl)CC4)CC1 [TCMDC-140241] | 126.7
CN(C)CCCNCc1cn(S(=O)(=O)c2ccccc2Cl)c2ccccc12 [TCMDC-136302] | 105.4
COc1cccc(-c2cnc(-c3ccncc3)nc2C2CCN(Cc3ccc(NC(C)=O)cc3)CC2)c1 [TCMDC-124592] | 1.604
O=C(Nc1cccc(CN2CCCN(Cc3cccc(Cl)c3)CC2)c1)c1ccc(-c2ccccc2)cc1 [TCMDC-141837] | -76.33
Cc1c(CCNC(=O)CCCN2CC(C)CC(C)C2)c2ccccc2n1C (stereo not shown) [TCMDC-131457] | 10.13
O=C(N[C@@H](Cc1ccccc1)C(=O)NC1CCCc2ccccc21)c1ccc(O)c(-c2cccc(C(F)(F)F)c2)c1 (stereo partly shown) [TCMDC-140820] | 23.49
Cc1cccc(C(O)CNc2ccnc(Nc3cccc(-c4csc(C)n4)c3)n2)c1 (stereo not drawn) [TCMDC-136568] | -28.27
CN(C)c1cccc(NC(=O)N[C@H]2N=C(c3ccccc3)c3ccccc3N(CC(=O)N3CCCC3)C2=O)c1 [TCMDC-131987] | 37.26
COc1cc(C(=O)Nc2ccc(-c3nc4ccccc4[nH]3)cc2)cc(OC)c1OC [TCMDC-125796] | 51.37
N#Cc1ccc(-c2ccc(C(=O)NC3CCN(CCN4CCC(c5cn(CCO)c6ccccc56)CC4)CC3)cc2)cc1 [TCMDC-138858] | -15.2
Cc1c(CNCCCNc2nc3ccncc3[nH]2)sc(Br)c1Br [TCMDC-140512] | 32.17
COc1ccc2nccc([C@@H](O)CN3CCC(NC(=O)c4ccc(C5(C(F)(F)F)N=N5)cc4)CC3)c2c1 [TCMDC-141324] | -7.709
CCCc1cc(NCC)nc(Nc2ccc(C)cc2)n1 [TCMDC-134013] | -22.6
Fc1ccc2[nH]cc(CCNCc3ccc(-c4cccc(-c5nc6ccccc6[nH]5)c4)cc3)c2c1.O=C(O)C(F)(F)F [TCMDC-132573] | 88.58
N#Cc1ccc2c(c1)CN(CCC1CCC(NC(=O)c3cc4ccccc4cc3N)CC1)CC2 (stereo not shown) [TCMDC-139164] | 18.76
COc1cc2nc(N3CCC(CNCc4ccc(-c5ccc(C(F)(F)F)cc5)cc4)CC3)nc(N)c2cc1OC [TCMDC-138757] | 94.11
Cc1ccc(Nc2nc(N/N=C/c3cccc([N+](=O)[O-])c3)nc(Nc3ccccc3)n2)c(C)c1 [TCMDC-124206] | 1.923
CNC(=O)c1ccc2[nH]cc(C3CCN(CC4CCC(NC(=O)/C=C/c5ccc(Cl)c(Cl)c5)CC4)CC3)c2c1 (stereo not shown) [TCMDC-139979] | 15.16
O=C(NCCCCCN1CCC(c2c[nH]c3ccccc23)CC1)Nc1ccc(I)cc1 [TCMDC-139165] | -24.33
CN(c1ccc2c(c1)nc(NCc1ccccc1)n2C)c1ccnc(Nc2ccc(CS(C)(=O)=O)cc2)n1 [TCMDC-138740] | 25.8

SMILES | % Inhibition [%]
COc1ccc(NC(=O)/C=C/c2ccccc2Cl)cc1OCCN1CCC(NCc2cccnc2)CC1 [TCMDC-140758] | -13.35
CCOc1ccc2nc(N(CCCn3ccnc3)C(=O)C=Cc3cccs3)sc2c1 [TCMDC-124925] | -19.53
CCN(CC)S(=O)(=O)c1cc(-c2ccc(=O)n(CC(=O)c3ccc(C)cc3)n2)ccc1C [TCMDC-124707] | -20.12
Cc1nc(NCc2ccccc2)cc(Nc2cc(NCc3ccccc3)nc(C)n2)n1 [TCMDC-137298] | 0.4033
O=C(O)CCSc1ncnc2nc[nH]c12 [TCMDC-125870] | -3.326
O=C(Nc1ccnc(N2CCCN(Cc3cccc(O)c3)CC2)c1)c1ccc(F)cc1 [TCMDC-134961] | -9.577
Cc1cc(-c2cccc(CNCc3ccccc3)c2)ccc1S(=O)(=O)NCCN1CCCC1 [TCMDC-132382] | 4
COc1ccc(C(C(=O)NC2CCN(C[C@H](O)c3ccnc4ccc(OC)cc34)CC2)N2CCN(Cc3ccccc3)CC2)cc1 (stereo partly drawn) [TCMDC-140987] | -16.46
COc1ccc(NC(=O)c2csc(-c3cc(NC(=O)c4ccnc(N5CCCC5)c4)ccc3C)c2)cc1N1CCN(C)CC1 [TCMDC-136374] | 23.12
COc1ccc2ncc(F)c([C@H](O)CN3CCC(NCc4ccc5c(c4)NC(=O)CS5)CC3)c2c1 [TCMDC-135827] | 14.82
Cc1ccccc1C1CCN(C2CCC(NC(=O)c3ccc(-c4ccccc4F)o3)CC2)CC1 (stereo not drawn) [TCMDC-134110] | 121.1
N=C(N)c1ccc(Nc2nccc(Nc3nc(-c4ccccc4)cs3)n2)cc1 [TCMDC-136090] | -20.73
CC(=O)c1cccc(S(=O)(=O)NCCCNc2nc3cc(C)cc(C)c3cc2C#N)c1 [TCMDC-123734] | 8.065
COc1ccc(-c2nc(NC(=O)COc3ccc(C(C)=O)cc3)sc2C)cc1 [TCMDC-125108] | 2.358
O=C(/C=C/c1ccc(Cl)cc1)NCCCCCN1CCC(C(=O)Nc2cccc(Cl)c2)CC1 [TCMDC-136119] | -9.305
Cc1cccc2[nH]c(-c3cccc(-c4ccc(NC(=O)c5ccncc5)cc4)c3)nc12 [TCMDC-136966] | 61.29
Nc1ncc(-c2cn[nH]c2)cc1-c1nc2ncc(Cl)cc2[nH]1 [TCMDC-133562] | -10.74
CC(C(=O)Nc1ccc(Br)cc1Br)N1CCN(C(=O)c2ccco2)CC1 (stereo not drawn) [TCMDC-124879] | -7.948
Cc1cc2ncc(C(N)=O)c(Nc3ccc(N4CCOCC4)cc3)c2cc1S(C)(=O)=O.Cl [TCMDC-135825] | -8.581
Cc1ccc(CN2CCCN(Cc3ccc(C(=O)Nc4ccc(Cl)cc4)cc3)CC2)s1 [TCMDC-136414] | 86.68
O=C(/C=C/c1ccc(Cl)c(Cl)c1)NCCCCCN1CCC(NC(=O)c2ccc(F)c(F)c2)CC1 [TCMDC-135838] | -28.53
Cc1cc(N[C@@H](CC(C)C)C(=O)NCc2cccs2)nc(NCCc2ccccc2)n1 [TCMDC-134779] | 68.3

SMILES | % Inhibition [%]
CC1(C)N=C(N)N=C(N)N1c1cc(Cl)c(Cl)c(Cl)c1 [TCMDC-137508] | -8.001
CCC(C)NC(=O)Nc1ccc(-c2cccc(-c3nc4ccccc4[nH]3)c2)cc1 (stereo not shown) [TCMDC-133241] | 3.681
O=C(N[C@@H](CC1CCCCC1)C(=O)NC1CCCc2ccccc21)c1ccc(O)c(-c2cccc(C(F)(F)F)c2)c1 (stereo partly shown) [TCMDC-140821] | 14.55
O=C(NCC1CCC(C(=O)NCCN2CCCCC2)CC1)c1ccc(O)c(-c2ccc(Cl)c(Cl)c2)c1 (stereo not drawn) [TCMDC-140889] | 5.118
O=C(/C=C/c1ccc(Cl)c(Cl)c1)NCCCN1CCC(c2c[nH]c3ccccc23)CC1 [TCMDC-139332] | 45.36
COc1ccc(CN2CCC(NCc3cccc(C(F)(F)F)c3)CC2)cc1 [TCMDC-141652] | 21.67
CS(=O)(=O)c1ccc(CCNCc2ccc(-c3ccc(CN(C(=O)c4ccco4)C4CCN(Cc5ccccc5)CC4)cc3)nc2)cc1 [TCMDC-141510] | 87.45
CN(C)c1ccc(-c2ccc(C(=O)NC3CCN(Cc4ccccc4)CC3)s2)cc1 [TCMDC-134367] | 44.5
COc1ccc2nccc([C@@H](O)CN3CCC(NS(=O)(=O)c4cc(Br)c(Br)s4)CC3)c2c1 [TCMDC-141306] | 29.28
COc1ccc(CNCC2CCC(CNCCc3ccccc3)CC2)cc1Cl (stereo not shown) [TCMDC-140364] | -22.08
COc1cc(NC(=O)/C=C/c2ccccc2OC(F)(F)F)cc(OCCN2CCN(CCN3CCOCC3)CC2)c1 [TCMDC-140929] | -8.825
CNCCNCc1cccc(-c2ccc(-c3nc4c(C)cccc4[nH]3)cc2)c1 [TCMDC-132831] | 94.01
Cc1cccc2[nH]c(-c3ccc(-c4ccc(CN5CCN(CC6CCCN(C)C6)CC5)cc4)cc3)nc12 (stereo not shown) [TCMDC-133898] | 93.25
COc1ccc2nccc([C@@H](O)CN3CCC(NC(=O)/C=C/c4cccc(NC(C)=O)c4)CC3)c2c1 [TCMDC-141029] | -15.14
Cc1cccc2nc(-c3cccc(-c4ccc(C(=O)NCc5ccccc5S(C)(=O)=O)cc4)c3)[nH]c12 [TCMDC-132505] | 5.091
O=C(/C=C/c1ccc(F)cc1)NC1CCC(CCN2CCCN(c3ccc(C(F)(F)F)cn3)CC2)CC1 (stereo not drawn) [TCMDC-139724] | -25.55
CCN(c1ccc(F)cc1)S(=O)(=O)c1cc(Br)cc2c1N(C(=O)C1CC1)CC2 [TCMDC-123802] | -9.966
COc1cccc(-c2cc(-c3ccc(NC(=O)c4ccccc4)cc3)c3c(N)ncnc3n2)c1 [TCMDC-134855] | -19.07
CN1CCN(c2cccc(-c3nnc(-c4cccc(OCC(=O)NCc5ccc(C(F)(F)F)cc5)c4)o3)c2)CC1 [TCMDC-134943] | 0.9055
Cc1cnccc1/C=C/c1cccc(OCCN2CCc3ccc(S(C)(=O)=O)cc3CC2)c1 [TCMDC-135875] | 13.2
